Assay results published in PubChem BioAssay AID2017 (National Center for Advancing Translational Sciences (NCATS), 2009).
Results filed as inconclusive are left out. Calls of active or inactive are those of the source. Calls follow the shape of the dose curve; as a rule, active = well fitted curve in the direction sought with a large enough effect; inconclusive = small, poorly fitted or top-dose-only effect, or another doubt; inactive = no such curve, though single readings can be large or run the other way.

System: 4-diphosphocytidyl-2-C-methyl-D-erythritol kinase IspE (bacterial, species not stated)
Test: Confirmatory Assay for Inhibitors of Human Galactokinase (GALK): CDP-Me assay counterscreen
Settings: ATP depletion, Kinase-Glo luminescence; series mostly up to 115 µM
Description: NIH Molecular Libraries Probe Production Centers Network [MLPCN] NIH Chemical Genomics Center [NCGC] MLPCN Grant: R03 MH085689-01 Assay Submitter (PI): Kent Lai (University of Utah School of Medicine, 50 N Mario Capecchi Drive, Salt Lake City, UT 84132) NCGC Assay Overview The GHMP kinase family is a unique class of important enzymes that plays an essential role in many metabolic processes. It contains more than 170 protein members among which are the galactokinase (GALK) and the CMK enzymes. GALK plays a crucial role in galactose processing and is a potential therapeutic target for Classic Galactosemia (OMIM: 230400). CMK is involved for the non-mevalonate synthesis of isoprenoids precursors and natural products like sterols or ubiquinones which are important to many biological functions. […]
NCGC Assay Protocol Summary: Three uL/well of substrate solution (15 uM ATP, 30 uM CDP-ME, 20 mM HEPES pH8.0, 5 mM MgCl2, 40 mM KCl, 1 mM DTT, 0.01% BSA final concentration) was dispensed into 1536-well, assay plates (Greiner, solid white medium-binding plates) with Aurora Discovery BioRAPTR Flying Reagent Dispenser (FRD; Beckton-Dickenson). […] After 1 min, luminescence was detected with the ViewLux plate reader (Perkin Elmer, Waltham, MA) using a 1 sec exposure time and 2x binning settings.

SMILES | outcome
COCCCn1c(N)c(C(=O)NCc2ccco2)c2nc3ccccc3nc21 | inactive
O=C1NC(=S)N(Cc2ccco2)C(=O)/C1=C\c1cccs1 | inactive
